From PubChem BioAssay
Most compounds without a hit are left out; they make up all but 7.5% or so of the library.
NPC1 prom act: NPC1 promoter activation | Huh7 NPC1 promoter luciferase reporter, 24 h | Potency, µM (highest dose often 9.22 µM), without a hit: top-dose activation, actives largely listed as activators | hit rate 2.4% among 320,000 | AID 485313; further: % of control where 0% means no effect; nearly all actives have a fitted effect of over 60% in size
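Stable NPC1-promoter luciferase Huh7 line; cpd (DMSO) 24 h, 37 °C, 5% CO2; Amplite luciferase reagent 10 min RT; luminescence readout. qHTS format.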
FLuc counter: inhibits or activates purified firefly luciferase, miR-21 counter-screen. hit rate 6.9% among 360,000. purified FLuc, Km substrates, luminescence inhibition. AID 588342. P08659. Potency, µM (series often up to 57.5 µM), for inactives: at the highest dose activity change, negative = inhibition, most hits filed as inhibitors;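 further: plate controls were vehicle for no effect and reference inhibitor for full effect; nearly all actives have a fitted effect of over 55% in size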
Target sequence (P08659 whole entry, looked up): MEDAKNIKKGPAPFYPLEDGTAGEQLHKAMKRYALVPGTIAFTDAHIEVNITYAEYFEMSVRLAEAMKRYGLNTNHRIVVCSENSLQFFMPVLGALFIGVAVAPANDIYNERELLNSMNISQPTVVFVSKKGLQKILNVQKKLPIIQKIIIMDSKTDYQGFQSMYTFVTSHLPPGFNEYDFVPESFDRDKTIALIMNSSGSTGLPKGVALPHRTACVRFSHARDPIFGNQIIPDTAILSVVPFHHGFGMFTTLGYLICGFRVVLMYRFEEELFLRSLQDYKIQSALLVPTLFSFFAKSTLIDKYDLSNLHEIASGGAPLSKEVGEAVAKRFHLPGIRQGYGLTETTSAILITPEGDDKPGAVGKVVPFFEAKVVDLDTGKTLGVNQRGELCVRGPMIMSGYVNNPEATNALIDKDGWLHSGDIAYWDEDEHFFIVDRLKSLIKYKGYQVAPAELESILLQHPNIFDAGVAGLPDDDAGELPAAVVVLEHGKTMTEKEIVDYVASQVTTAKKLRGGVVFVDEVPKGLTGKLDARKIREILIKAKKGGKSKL
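Purified P. pyralis luciferase, 10 nM final, with Km-level 10 uM D-luciferin and 10 uM ATP in 50 mM Tris acetate pH 7.5, 10 mM Mg acetate, 0.01% Tween-20, 0.05% BSA; 6-point qHTS titration about 60 µM downward; luminescence read.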
Luc counter: Kinase-Glo luciferase inhibition (counter-screen) | Q27757 | Kinase-Glo luciferase, ATP luminescence, 8 min | Potency, µM (top dose mostly 38.3 µM), without a hit: at the highest dose activity change, negative = inhibition, most hits filed as inhibitors | hit rate 0.28% among 200,000; further: on the % scale 0 is the no-effect control and ±100 the full control effect; nearly all actives have a fitted effect of over 60% in size
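Light output from Kinase-Glo luciferase with luciferin and 10 uM ATP in 50 mM imidazole pH 7.2, KCl, MgCl2, Tween 20, BSA; compound pin-delivered, 8-min ambient incubation, then luminescence read.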
SMN2 splice enh: enhancers of SMN2 splice variant expression; HEK293 SMN2-luciferase splicing reporter, luminescence, 30-36 h; Potency, µM (top dose mostly 46.1 µM), for inactives: at the top dose activity change, positive = activation, usual class: activators; hit rate 2.8% among 210,000; AID 1458; further: % of control where 0% means no effect; nearly all actives have a fitted effect of over 55% in size
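HEK293 cells carry an SMN2 minigene-luciferase reporter in which exon 7 inclusion puts luciferase in frame. Cells were seeded at 2000 cells/well, attached for 10-12 hours, then exposed to compounds for 30-36 hours at 37C before ONE-Glo luminescence.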
ELG1 genotoxic: inducers of genotoxicity in HEK293T ELG1-luciferase cells | Potency, µM (doses to about 46 µM), inactives show at the top dose activity change, positive = activation, most hits filed as activators | AID 504466 | HEK293T ELG1-luciferase reporter, luminescence, 16 h | hit rate 1.3% among 330,000; further: % of control where 0% means no effect; nearly all actives have a fitted effect of over 60% in size
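Genotoxicity was scored as increased ELG1-luciferase reporter signal, measured by ONE-Glo luminescence (30 min, room temperature). Compound or vehicle exposure of the HEK293T reporter cells lasted 16 hr at 37°C.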
Rab9 prom act: activators of Rab9 promoter; hit rate 2.8% among 320,000; Potency, µM (top dose mostly 9.22 µM), for inactives: at the highest dose activation, negative = inhibition, hits mostly activators; Huh7 Rab9 promoter-luciferase reporter, luminescence, 24 h; further: % of control where 0% means no effect; nearly all actives have a fitted effect of over 60% in size
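Luminescence from Amplite-detected luciferase (10 minutes, ambient) reports Rab9 promoter activation. Before that, stable Rab9-luciferase Huh7 cells (1500/well, reduced-serum OP-MEM I plus 10% FBS) were exposed to compound for 24 hours at 37C.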
Starred values were filed as active, the others as inactive; u = inconclusive; x = not tested or not shown; [ ] = another dose, or the depositor's remark. The call rests on the fitted dose curve; in most records, active means well fitted curve in the direction sought with a large enough effect; inconclusive means small, poorly fitted or top-dose-only effect, or another doubt; inactive means no such curve, though single readings can be large; an effect the other way counts as inactive or inconclusive. Potency means the concentration at half of the fitted maximal effect.

SMILES	NPC1 prom act	FLuc counter	Luc counter	SMN2 splice enh	ELG1 genotoxic	Rab9 prom act
COc1ccc(-c2nc(-c3cccnc3)no2)cc1	0.63µM*	2.4µM*	x	x	u	0.45µM*
Cc1ccc(C)c(-c2nnc(NC(=O)Cc3ccccc3)o2)c1	3%	-1%	x	x	-5%	-8%
CC(=O)NC(Cc1ccc(C)cc1)C(=O)NC1CCN(S(=O)(=O)c2ccccc2)CC1 (centres undefined)	1%	-1%	x	x	3%	-1%
Cc1cc(C)nc(Nc2n[nH]c(-c3ccc(N)cc3)n2)n1	1.6µM*	9.5µM*	-7%	u	7.3µM*	3.5µM*
Nn1c(Cc2ccccc2)nc2sc3c(c2c1=O)CCC3	-3%	0%	x	x	-7%	1%
Cc1ccc2nc(N3C(=O)CNC3=S)sc2c1	1.1µM*	1.5µM*	x	x	21µM*	u
Cc1cc(C)n2nc(CNS(=O)(=O)c3ccccc3)nc2n1	x	-1%	x	-2%	x	x
O=C1NN(c2ccccc2)C(=O)/C1=C\c1ccc2c(c1)OCO2	-1%	5.4µM*	x	x	-2%	5%
Cc1cc(C)c(NC(=O)C2CC(=O)N(C3CCCC3)C2)c(C)c1 (centres undefined)	x	x	x	x	2%	x
COc1cccc(OC)c1OCCCOc1cccc2cccnc12	u	17µM*	-8%	u	13%	3.2µM*
Cc1nc(N)sc1-c1csc(Nc2ccccc2)n1	u	11µM*	0%	11µM*	16%	2.8µM*
CC1CCCC(NC(=O)c2ccc3c(c2)OCO3)C1C (centres undefined)	u	12µM*	x	x	18µM*	3.5µM*
CC1CCN(CCC(=O)Nc2ccc(F)c(F)c2)CC1	-5%	0%	x	x	3%	-4%
Cc1ccc(/C=C2\C(=N)N3N=C(CC(=O)N4CCOCC4)SC3=NC2=O)o1	-1%	-19%	x	x	2%	1%
COc1ccc(-c2csc(NC(=O)COC(=O)C3=COCCO3)n2)cc1	3.5µM*	2%	-3%	14µM*	15%	4µM*
CCOc1c2ccc(C(=O)NCCc3ccc(C)cc3)cc2nn1CC	1%	-2%	-7%	-29%	4%	-1%
COCCN(C(=O)C1CC1)c1nnc(-c2ccc(C)cc2)s1	16%	u	2%	-15%	6%	11%
Oc1c(-c2cc(-c3ccco3)[nH]n2)ccc2ccccc12	3.2µM*	u	-2%	14µM*	u	3.2µM*
COc1ccc(NC(=O)c2oc3ccc(S(=O)(=O)N4CCCCC4)cc3c2C)cc1Cl	x	4%	x	x	x	x
COCCn1c(C)cc(C(=O)Cn2nc(C(=O)O)c3ccccc3c2=O)c1C	30%	1.2µM*	-4%	25%	8.2µM*	u
CCN1CCc2nc3sc(C(=O)Nc4cccc(Cl)c4C)c(N)c3cc2C1	x	6%	x	14%	x	x
Cc1csc2ncc(C(=O)Nc3ccc4c(c3)OCCO4)c(=O)n12	u	u	-5%	4.5µM*	2.3µM*	2.2µM*
O=C(N/N=C/c1ccc(OCC(=O)N2CCCCC2)cc1)c1ccccc1	1%	u	-10%	u	-3%	3%
Cc1ccc(S(=O)(=O)NCCN2CCOCC2)s1	1%	0%	x	x	-2%	0%
COc1ccccc1C1OC(=O)CC1C(=O)OC[C@@H]1CCCN2CCCCC12 (some centres undefined)	x	x	-1%	-4%	x	x
Nn1c(-c2cccs2)nc2sc3c(c2c1=O)CCCC3	1%	2.4µM*	-11%	6.3µM*	2.3µM*	6.3µM*
C=CCNC(=O)/C(C#N)=C/c1ccccc1Cl	-1%	u	0%	-1%	8%	1%
O=C(c1ccc2oc(CCCc3ccccc3)nc2c1)N1CCCC(CCCO)C1 (centres undefined)	6%	-14%	x	x	2%	18%
Cc1ccc(NC(=O)Cn2c(=O)n(CCC(=O)NCc3ccccc3Cl)c(=O)c3ccccc32)cc1	x	-2%	x	20%	x	x
